Where “and” joins values, the source holds several entries; their conditions need not be identical. Equal entries are not always repeated. Results filed as inconclusive are left out. Calls of active or inactive are those of the source. Rule for the calls: active = hit-call score of the fitted dose curve at least 0.9, where 1 is the maximum; inconclusive = response in the unintended direction; inactive = score below 0.9.

The AC50 is the concentration at which the activity in the assay is half-maximal.

Assay [1] deals with T1, Estrogen receptor (Homo sapiens) + Estrogen receptor beta (Homo sapiens) (UniProt P03372+Q92731). The experiment in a line: OT_ER_ERaERb_0480: Odyssey Thera (OT) 8-hour HEK293T Protein-Complementation Assay for Estrogen Receptor-alpha/-beta Heterodimer (AID 2283352). The gist of the method:
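Fluorescence increase from reconstituted reporter fragments, quantified by laser scanning cytometer, reflects ER-alpha/ER-beta heterodimer formation in human HEK293T cells. Exposure 8 h; positive-direction fitting against DMSO vehicle.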

Assay [2] has as its target T1, Estrogen receptor (Homo sapiens) + Estrogen receptor beta (Homo sapiens). The experiment in a line: OT_ER_ERaERb_1440: Odyssey Thera (OT) 24-hour HEK293T Protein-Complementation Assay for Estrogen Receptor-alpha/-beta Homodimer (AID 2283356).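 Note: heteromer of ER alpha and ER beta binding domains; hits raise reporter fluorescence and both agonists and antagonists give an increase.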 The essentials:
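Fragment complementation between ER alpha (310-547) and ER beta (263-489) ligand-binding domains in HEK293T cells; signal read 24 h post-dosing by laser scanning cytometer. Gain of fluorescence relative to DMSO fitted.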

Assay [3] deals with Estrogen receptor beta (Homo sapiens) (UniProt Q92731). Description: OT_ER_ERbERb_0480: Odyssey Thera (OT) 8-hour HEK293T Protein-Complementation Assay for Estrogen Receptor-beta/-beta Homodimer (AID 2283357).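 Note: active means signal gain over DMSO baseline.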 The gist of the method: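 ER-beta LBD homodimer PCA stably expressed in HEK293T; 8 h compound exposure, then formaldehyde fixation and Draq5 staining. Gain in nuclear/cytoplasmic fluorescence intensity versus DMSO vehicle, read on laser scanning cytometer.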

Assay [4] deals with human Thyroid Receptor Alpha (TRa), THRA (gene 7067) (UniProt P10827). Description: NVS_NR_hTRa_Antagonist: NovaScreen (NVS) Nuclear Receptor Binding Assay for human Thyroid Receptor Alpha Antagonism (TRa) (AID 2283362).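 Note: activity is loss of signal relative to DMSO baseline.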 The gist of the method: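 Actives from a duplicate 25 uM single-point screen were retested in concentration series. The cell-free antagonist-format binding assay was read by AlphaLISA chemiluminescence at 1 h, scored as signal loss relative to DMSO.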

Assay [5] concerns the target Nuclear receptor subfamily 1 group I member 2 (Homo sapiens) (UniProt O75469). The experiment in a line: NVS_NR_hPXR: NovaScreen (NVS) Nuclear Receptor Binding Assay for human Pregnane X Receptor (PXR) (AID 2283365).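 Note: a drop in FRET signal versus DMSO baseline means the compound binds.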 The essentials: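 Human PXR binding measured by TR-FRET in a cell-free format, 2 h exposure. Single-concentration duplicates at 25 uM preceded concentration-response retests of actives; endpoint fitted positively relative to DMSO, loss of signal indicating binding.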

Assay [6] has as its target Peroxisome proliferator-activated receptor gamma (Homo sapiens) (UniProt P37231). Description: NVS_NR_hPPARg: NovaScreen (NVS) Nuclear Receptor Binding Assay for human Peroxisome Proliferator-activated Receptor gamma (PPARg) (AID 2283370). The gist of the method: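 Fluorescence polarization readout of ligand binding to extracted human PPARg, measured at 2 h. Duplicate single-point screen at 25 uM, then concentration-series retesting; activity defined as signal loss versus DMSO.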

The target in assay [7] is mouse Estrogen Receptor alpha (Era), Esr1 (gene 13982) (UniProt P19785). The experiment in a line: NVS_NR_mERa: NovaScreen (NVS) Nuclear Receptor Binding Assay for mouse Estrogen Receptor alpha (Era) (AID 2283378).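 Note: hit means loss of bound radioligand signal relative to DMSO.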 The essentials:
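Filter radiodetection of radioligand displacement from extracted receptor protein, measured 18 h post-dose. Single 25 uM concentration in duplicate initially, with concentration-series follow-up. Binding loss fitted relative to DMSO.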

In assay [8] the target is Retinoic acid receptor alpha (Homo sapiens) (UniProt P10276). Description: NVS_NR_hRAR_Antagonist: NovaScreen (NVS) Nuclear Receptor Binding Assay for human Retinoic Acid Alpha Receptor Antagonism (RAR) (AID 2283358). The gist of the method:
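RARalpha antagonism was read by TR-FRET as loss of binding signal versus DMSO, 2 h after chemical addition, in a biochemical format. Single-concentration duplicates (25 uM) were run first, and actives were retested in concentration series.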

Assay [9] addresses human Peroxisome Proliferator-activated Receptor alpha (PPARa), PPARA (gene 5465) (UniProt Q07869). The experiment in a line: NVS_NR_hPPARa: NovaScreen (NVS) Nuclear Receptor Binding Assay for human Peroxisome Proliferator-activated Receptor alpha (PPARa) (AID 2283359).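 Note: activity means loss of TR-FRET signal versus DMSO baseline.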 The gist of the method:
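Loss of TR-FRET binding signal relative to DMSO was measured 1 h after chemical addition to extracted receptor protein. Chemicals were first tested in duplicate at 25 uM, and actives were followed up in concentration series.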

For assay [10], the target named is Retinoic acid receptor alpha (Homo sapiens) (UniProt P10276). The experiment in a line: NVS_NR_hRARa_Agonist: NovaScreen (NVS) Nuclear Receptor Binding Assay for human Retinoic Acid Alpha Receptor Agonism (RAR) (AID 2283361). The gist of the method:
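Agonist-mode TR-FRET binding format using extracted protein, measured at 2 h post-dosing. Initial duplicate single-point screen at 25 uM preceded concentration series for actives; activity was normalized to DMSO baseline.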

The target in assay [11] is rat Mineralocorticoid Receptor (MR), Nr3c2 (gene 25672) (UniProt P22199). Description: NVS_NR_rMR: NovaScreen (NVS) Nuclear Receptor Binding Assay for rat Mineralocorticoid Receptor (MR) (AID 2283355). The essentials:
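Primary HTS ran in duplicate at a single 25 uM concentration, with concentration-series follow-up for actives. Receptor source: adrenalectomized rat brain supernatant, cell-free. Radioligand displacement read by scintillation at 24 h, relative to DMSO baseline.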

Assay [12] concerns the target rat Serotonin Transporter (SERT), Slc6a4 (gene 25553) (UniProt P31652). Description: NVS_TR_rSERT: NovaScreen (NVS) Transporter Assay for rat Serotonin Transporter (SERT) (AID 2283375). The gist of the method:
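Radioligand binding with competitive displacement on rat forebrain membrane preparations, counted by filtration and scintillation after 1 h. Primary single-point duplicates at 25 uM; active chemicals followed up in concentration-response. DMSO served as baseline.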

For assay [13], the target named is Androgen Receptor/SRC-1 Co-activator, AR (gene 367) (UniProt P10275). The experiment in a line: OT_AR_ARSRC1_0960: Odyssey Thera (OT) 16-hour HEK293T Protein-Complementation Assay for Androgen Receptor/SRC-1 Co-activator (AID 2283353).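 Note: actives raise the signal above DMSO so potency reflects increased AR and SRC-1 complex.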 The gist of the method: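 Stable HEK293T line carries AR and SRC-1 each linked to a Venus fragment; chemicals are applied for 16 h, cells imaged at two wavelengths, and the 488 nm nucleus/cytoplasm ratio is taken as the signal, rising relative to DMSO.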

Assay [14] shares this target. The experiment in a line: OT_AR_ARSRC1_0480: Odyssey Thera (OT) 8-hour HEK293T Protein-Complementation Assay for Androgen Receptor/SRC-1 Co-activator (AID 2283354).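 Note: hits raise the complementation signal above DMSO so AC50 marks enhancers.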 The essentials: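 Reconstituted split-Venus YFP signal from AR–SRC-1 interaction, read by imaging 8 h post-dose in stable HEK293T lines. The 488 nm nucleus-to-cytoplasm ratio (≥400 cells/image) was fitted upward against DMSO.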

The target in assay [15] is PGR (gene 5241) (UniProt P06401). The experiment in a line: NVS_NR_hPR: NovaScreen (NVS) Nuclear Receptor Binding Assay for human Progestron Receptor (PR) (AID 2283360).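 Note: active means loss of bound radioligand signal versus DMSO baseline.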 The gist of the method:
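Competitive displacement of a labelled radioligand from T47D-derived receptor protein is measured in a cell-free format. Initial testing uses 25 uM in duplicate, with positive and negative controls on every plate.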

Assay [16] addresses guinea pig Sigma Receptor, Non-selective Binding, SIGMAR1 (gene 100135589) (UniProt Q60492). The experiment in a line: NVS_OR_gSIGMA_NonSelective: NovaScreen (NVS) Nuclear Receptor Binding Assay for guinea pig Sigma Receptor, Non-selective Binding (AID 2283367). The gist of the method:
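Guinea pig brain membrane sigma sites were labelled with a radioligand, and bound radioactivity was counted after filtration 1 h post-dose. Compounds were screened at 25 uM in duplicate, then retested as concentration series when active.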

Assay [17] relates to guinea pig Dopamine Transporter (DAT), gene 100714898. Description: NVS_TR_gDAT: NovaScreen (NVS) Transporter Assay for guinea pig Dopamine Transporter (DAT) (AID 2283369).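 Note: active compounds lower bound radioligand signal relative to DMSO.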 The gist of the method: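 Radioligand displacement on membranes from guinea pig striatum, 2 h exposure, bound label counted by filtration and scintillation. Tested at 25 uM in duplicate, then actives in concentration series to 50 uM; DMSO as negative control.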

Sequence of Estrogen receptor beta (Homo sapiens) (Q92731 whole entry, looked up, the tested form may be a part): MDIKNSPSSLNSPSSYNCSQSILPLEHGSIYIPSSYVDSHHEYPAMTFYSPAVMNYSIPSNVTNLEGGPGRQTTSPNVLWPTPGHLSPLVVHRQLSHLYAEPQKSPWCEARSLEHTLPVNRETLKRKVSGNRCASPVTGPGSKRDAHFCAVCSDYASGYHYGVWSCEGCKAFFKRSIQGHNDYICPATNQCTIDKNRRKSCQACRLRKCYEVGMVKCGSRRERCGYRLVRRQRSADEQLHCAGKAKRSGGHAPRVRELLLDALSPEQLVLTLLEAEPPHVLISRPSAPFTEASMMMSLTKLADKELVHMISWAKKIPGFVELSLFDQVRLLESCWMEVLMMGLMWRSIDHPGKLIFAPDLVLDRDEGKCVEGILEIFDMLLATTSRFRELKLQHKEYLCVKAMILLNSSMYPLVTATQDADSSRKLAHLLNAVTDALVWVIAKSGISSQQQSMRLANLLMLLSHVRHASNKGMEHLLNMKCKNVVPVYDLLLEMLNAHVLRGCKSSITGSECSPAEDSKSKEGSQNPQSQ
Sequence of Nuclear receptor subfamily 1 group I member 2 (Homo sapiens) (O75469 whole entry, looked up): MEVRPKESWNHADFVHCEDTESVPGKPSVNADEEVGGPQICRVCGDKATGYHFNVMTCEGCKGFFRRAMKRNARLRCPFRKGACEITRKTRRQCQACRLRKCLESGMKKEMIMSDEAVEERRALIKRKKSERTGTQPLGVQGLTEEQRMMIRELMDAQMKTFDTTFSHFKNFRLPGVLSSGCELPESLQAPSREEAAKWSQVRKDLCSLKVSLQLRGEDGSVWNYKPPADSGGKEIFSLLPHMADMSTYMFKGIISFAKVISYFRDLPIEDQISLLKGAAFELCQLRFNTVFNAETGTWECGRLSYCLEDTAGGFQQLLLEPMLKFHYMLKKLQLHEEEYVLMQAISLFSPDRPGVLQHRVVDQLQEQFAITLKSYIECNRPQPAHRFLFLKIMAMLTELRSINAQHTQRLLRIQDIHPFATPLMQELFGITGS
Sequence of Peroxisome proliferator-activated receptor gamma (Homo sapiens) (P37231 whole entry, looked up): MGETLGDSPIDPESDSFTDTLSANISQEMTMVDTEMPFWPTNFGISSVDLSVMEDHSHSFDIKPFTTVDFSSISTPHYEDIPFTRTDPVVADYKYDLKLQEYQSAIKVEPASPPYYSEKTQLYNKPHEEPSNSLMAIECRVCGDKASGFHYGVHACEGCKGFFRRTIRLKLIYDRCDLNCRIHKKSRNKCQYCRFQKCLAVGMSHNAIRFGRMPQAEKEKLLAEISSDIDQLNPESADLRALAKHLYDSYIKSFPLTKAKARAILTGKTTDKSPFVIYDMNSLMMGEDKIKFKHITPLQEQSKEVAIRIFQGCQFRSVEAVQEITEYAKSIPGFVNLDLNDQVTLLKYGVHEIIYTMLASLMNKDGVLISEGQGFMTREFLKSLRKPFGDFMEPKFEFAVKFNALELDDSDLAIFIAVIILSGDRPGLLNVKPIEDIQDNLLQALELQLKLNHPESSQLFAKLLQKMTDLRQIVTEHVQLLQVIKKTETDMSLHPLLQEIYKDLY
T1 sequence (P03372 whole entry, looked up, the tested form may be a part): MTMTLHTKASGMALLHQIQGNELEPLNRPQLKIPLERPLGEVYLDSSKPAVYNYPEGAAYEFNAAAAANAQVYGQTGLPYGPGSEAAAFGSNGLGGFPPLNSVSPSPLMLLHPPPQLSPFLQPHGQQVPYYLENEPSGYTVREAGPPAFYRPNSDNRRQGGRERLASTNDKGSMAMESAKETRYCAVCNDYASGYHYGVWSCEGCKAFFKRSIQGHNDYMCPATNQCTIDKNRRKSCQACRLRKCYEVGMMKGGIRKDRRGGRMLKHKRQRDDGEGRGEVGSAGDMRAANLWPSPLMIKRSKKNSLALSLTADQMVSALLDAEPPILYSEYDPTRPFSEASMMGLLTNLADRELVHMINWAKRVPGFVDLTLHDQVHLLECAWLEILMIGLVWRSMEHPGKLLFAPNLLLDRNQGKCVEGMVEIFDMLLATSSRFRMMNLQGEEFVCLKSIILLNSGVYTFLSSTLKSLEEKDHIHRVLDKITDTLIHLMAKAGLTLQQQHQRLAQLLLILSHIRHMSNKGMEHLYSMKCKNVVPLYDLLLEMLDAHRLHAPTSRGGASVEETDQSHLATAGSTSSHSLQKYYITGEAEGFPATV
T1 sequence (Q92731 whole entry, looked up, the tested form may be a part): as the sequence (Q92731 whole entry, looked up, the tested form may be a part) above
Sequence of mouse Estrogen Receptor alpha (Era), Esr1 (gene 13982) (P19785 whole entry, looked up): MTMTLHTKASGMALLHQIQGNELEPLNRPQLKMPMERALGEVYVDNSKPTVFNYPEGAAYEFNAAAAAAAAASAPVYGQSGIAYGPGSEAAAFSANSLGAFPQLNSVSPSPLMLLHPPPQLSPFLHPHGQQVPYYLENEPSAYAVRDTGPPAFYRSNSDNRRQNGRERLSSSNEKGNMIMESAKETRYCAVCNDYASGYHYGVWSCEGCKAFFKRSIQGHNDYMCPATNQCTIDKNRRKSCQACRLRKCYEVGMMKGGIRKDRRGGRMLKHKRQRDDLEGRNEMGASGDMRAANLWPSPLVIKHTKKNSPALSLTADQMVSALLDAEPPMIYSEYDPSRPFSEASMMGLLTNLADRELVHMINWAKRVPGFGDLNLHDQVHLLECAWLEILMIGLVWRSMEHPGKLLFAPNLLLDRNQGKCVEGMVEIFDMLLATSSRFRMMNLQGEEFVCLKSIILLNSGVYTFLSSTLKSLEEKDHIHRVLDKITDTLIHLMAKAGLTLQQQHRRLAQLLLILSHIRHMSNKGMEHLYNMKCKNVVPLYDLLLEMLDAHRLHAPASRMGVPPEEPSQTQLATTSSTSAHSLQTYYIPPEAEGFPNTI
Sequence of guinea pig Sigma Receptor, Non-selective Binding, SIGMAR1 (gene 100135589) (Q60492 whole entry, looked up): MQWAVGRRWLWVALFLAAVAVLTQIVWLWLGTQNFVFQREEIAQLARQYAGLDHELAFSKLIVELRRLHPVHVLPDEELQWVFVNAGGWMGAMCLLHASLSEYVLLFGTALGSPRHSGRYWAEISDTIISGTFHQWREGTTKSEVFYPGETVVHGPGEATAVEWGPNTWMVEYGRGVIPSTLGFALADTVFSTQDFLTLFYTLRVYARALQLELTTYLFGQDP
Sequence of Retinoic acid receptor alpha (Homo sapiens) (P10276 whole entry, looked up): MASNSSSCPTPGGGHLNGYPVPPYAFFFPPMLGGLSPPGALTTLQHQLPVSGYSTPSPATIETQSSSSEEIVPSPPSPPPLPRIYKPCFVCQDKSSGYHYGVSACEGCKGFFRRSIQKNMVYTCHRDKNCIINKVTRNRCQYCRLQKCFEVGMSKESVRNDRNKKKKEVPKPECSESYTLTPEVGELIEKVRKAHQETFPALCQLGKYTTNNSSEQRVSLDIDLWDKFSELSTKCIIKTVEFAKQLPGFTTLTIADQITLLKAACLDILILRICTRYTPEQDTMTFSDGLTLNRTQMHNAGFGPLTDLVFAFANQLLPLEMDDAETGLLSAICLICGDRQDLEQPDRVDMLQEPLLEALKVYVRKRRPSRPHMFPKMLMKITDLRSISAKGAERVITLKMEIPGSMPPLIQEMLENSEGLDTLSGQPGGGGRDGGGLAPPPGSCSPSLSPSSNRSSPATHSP
Sequence of Androgen Receptor/SRC-1 Co-activator, AR (gene 367) (P10275 whole entry, looked up, the tested form may be a part): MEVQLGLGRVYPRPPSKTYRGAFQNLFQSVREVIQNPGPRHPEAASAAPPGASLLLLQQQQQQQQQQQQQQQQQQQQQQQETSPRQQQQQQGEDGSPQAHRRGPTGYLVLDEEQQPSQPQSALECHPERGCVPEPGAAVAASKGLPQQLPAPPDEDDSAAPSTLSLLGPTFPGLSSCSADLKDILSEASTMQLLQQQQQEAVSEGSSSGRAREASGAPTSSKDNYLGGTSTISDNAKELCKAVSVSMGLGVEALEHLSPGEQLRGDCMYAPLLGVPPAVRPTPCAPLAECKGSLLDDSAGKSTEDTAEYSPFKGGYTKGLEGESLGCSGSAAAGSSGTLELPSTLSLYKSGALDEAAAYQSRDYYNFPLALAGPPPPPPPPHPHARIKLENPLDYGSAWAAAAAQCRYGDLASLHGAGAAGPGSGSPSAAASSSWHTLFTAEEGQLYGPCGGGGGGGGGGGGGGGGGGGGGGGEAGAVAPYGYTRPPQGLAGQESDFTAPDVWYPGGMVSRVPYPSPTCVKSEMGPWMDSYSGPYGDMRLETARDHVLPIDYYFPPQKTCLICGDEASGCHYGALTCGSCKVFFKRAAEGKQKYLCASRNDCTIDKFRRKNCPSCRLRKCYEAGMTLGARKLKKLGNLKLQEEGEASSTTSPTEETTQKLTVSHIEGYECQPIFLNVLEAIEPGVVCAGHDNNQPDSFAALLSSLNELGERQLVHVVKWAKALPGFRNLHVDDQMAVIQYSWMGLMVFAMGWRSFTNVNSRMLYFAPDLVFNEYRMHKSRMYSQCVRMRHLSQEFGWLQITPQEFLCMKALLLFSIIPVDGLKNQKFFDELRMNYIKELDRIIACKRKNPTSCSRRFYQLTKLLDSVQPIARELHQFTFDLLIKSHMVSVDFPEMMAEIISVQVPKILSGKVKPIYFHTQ
Sequence of human Peroxisome Proliferator-activated Receptor alpha (PPARa), PPARA (gene 5465) (Q07869 whole entry, looked up): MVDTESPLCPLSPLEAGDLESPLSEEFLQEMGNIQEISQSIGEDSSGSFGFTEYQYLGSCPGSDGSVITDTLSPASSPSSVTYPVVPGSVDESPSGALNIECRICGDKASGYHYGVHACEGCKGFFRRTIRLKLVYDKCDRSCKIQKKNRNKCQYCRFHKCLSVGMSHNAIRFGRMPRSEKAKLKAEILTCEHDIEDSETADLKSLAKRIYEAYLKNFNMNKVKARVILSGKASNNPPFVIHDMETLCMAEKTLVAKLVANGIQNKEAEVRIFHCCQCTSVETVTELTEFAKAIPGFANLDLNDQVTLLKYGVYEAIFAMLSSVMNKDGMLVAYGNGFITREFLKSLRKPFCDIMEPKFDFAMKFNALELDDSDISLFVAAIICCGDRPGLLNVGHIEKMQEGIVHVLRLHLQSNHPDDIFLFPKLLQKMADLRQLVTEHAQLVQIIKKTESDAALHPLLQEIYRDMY

As for `O=S1(=O)OC(c2ccc(O)cc2)(c2ccc(O)cc2)c2ccccc21`, the result in [1], in [2], in assay [3], in [5] and in assay [6] was inactive. In addition, the figures for the AC50 in assay [4] and in assay [7] were 11 µM (active) and 20.1 µM (active), respectively.

As to `CCO[Si](C)(OCC)OCC`, the result in assay [2] and in assay [3] was inactive.

`CCCCC(CC)CCC(CC(C)C)OS(=O)(=O)O` (configuration not stated): the outcome in assay [1], in assay [2] and in assay [8] was inactive. Moreover, the AC50 is 2.49 µM (active) in assay [5]; 8.17 µM (active) and 6.89 µM (active) in [6].

For the molecule `CCOC(=O)CC`, the result in assay [2] and in [3] was inactive.

In the case of `CCCCCCCC[N+](C)(CCCCCCCC)CCCCCCCC`, the result in [1] was inactive. Besides, the AC50 is 6.9 µM (active) in assay [9], 4.37 µM (active) in assay [10] and 0.338 µM (active) in [7].

Consider `CC(=O)OC(C)C`, for which the result in assay [2], in [3], in assay [5], in assay [6] and in assay [7] was inactive.

For the molecule `O=C(O)CCCC[C@@H]1SC[C@@H]2NC(=O)N[C@@H]21`, the outcome in [1], in [2], in [3] and in [7] was inactive.

`CC(C)(c1cc(Br)c(OCCO)c(Br)c1)c1cc(Br)c(OCCO)c(Br)c1`: the outcome in assay [11] and in assay [7] was inactive. Besides, in [12], the AC50 was 2.88 µM (active).

Regarding `O=C1C(N(CO)C(=O)NCO)N(CO)C(=O)N1CO` (configuration not stated), the result in [2] and in [3] was inactive.

As to `CC(CC=O)CCCC(C)(C)O` (configuration not stated), the outcome in assay [13] and in [14] was inactive.

As to `Cc1ccc(C(C)(C)C)cc1`, in assay [9], the molecule was classed as inactive.

As to `CC1=NN(c2cc(S(=O)(=O)O)ccc2Cl)C(=O)C1N=Nc1ccccc1` (configuration not stated), the outcome in assay [1], in assay [2], in assay [3] and in assay [6] was inactive.

`O=C(C(Cl)Cl)N1CCOC12CCCCC2`: the outcome in assay [2], in assay [3] and in assay [6] was inactive.

On to `CO[Si](CCC1CCC2OC2C1)(OC)OC` (configuration not stated), for which the molecule was called inactive in assay [15].

For `CCCCCCCCO[C@@H]1O[C@H](CO)[C@@H](O)[C@H](O)[C@H]1O`, the outcome in assay [2] and in [3] was inactive. Further, the concentration at half-maximal activity (AC50) in assay [6] was 36.5 µM (active).

As to `NC(=O)N=NC(N)=O`, the outcome in assay [2] and in assay [3] was inactive.

Take `OCCCS`: the molecule was classed as inactive in assay [15].

As for `C1CN(SSN2CCOCC2)CCO1`, the outcome in [5] was inactive.

Turning to `CC(C)C1=CC2=CC[C@@H]3[C@](C)(CCC[C@@]3(C)C(=O)O)[C@H]2CC1`, the AC50 in assay [5] was 16 µM (active).

Regarding `S=C(NC1CCCCC1)NC1CCCCC1`, in assay [16], the AC50 is 5.93 µM (active).

Consider `CCCCCCCCCCCCCCCC[N+](C)(C)CC`, for which the AC50 in assay [16] is 1.23 µM (active).

As to `COc1ccc2nc(N)sc2c1`, in assay [17], the call was inactive.

As to `c1ccc2c(c1)ccc1ncccc12`, in assay [17], the half-maximal activity concentration (AC50) is 34.7 µM (active).

The values above are taken from PubChem BioAssay (EPA / NIEHS).
